In assay [1] the target is Cellular tumor antigen p53 (Homo sapiens) (UniProt P04637). The experiment in a line: Primary qHTS for small molecule compounds that upregulate eGFP-tagged delta133p53alpha (in N-terminal) cells. (AID 2060322). Further: nearly all actives have a fitted effect of over 75% in size. Further: potency means the concentration at half of the fitted maximal effect.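 On activation: 0% = DMSO vehicle and 100% = reference activator.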 As to conditions: NCI-H358 eGFP-delta133p53alpha fluorescence, 24 h; activation: hits give high values. In outline: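 NCI-H358 cells pre-induced 24 h with 10 ng/ml doxycycline to express N-terminal eGFP-delta133p53alpha, then dosed 24 h at 37C without doxycycline; fixed, Hoechst-stained, GFP intensity by laser scanning cytometry, normalized to DMSO (0%) and 57.5 uM 5-azacytidine (100%).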
For orientation: In qHTS, concentration-response curves come from the screen itself.

The target in assay [2] is Aldehyde dehydrogenase, mitochondrial (Homo sapiens) (UniProt P05091). The experiment in a line: qHTS for Inhibitors of the Aldehyde Dehydrogenase Family (ALDH2) Primary screen (AID 2061308).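 Further: plate controls were vehicle for no effect and reference inhibitor for full effect; nearly all actives have a fitted effect of over 55% in size.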 The settings on record: ALDH2 enzyme inhibition qHTS, 1536-well; series mostly up to 56 µM.
Assay [3] deals with Retinaldehyde dehydrogenase 3 (Homo sapiens) (UniProt P47895). The experiment in a line: qHTS for Inhibitors of the Aldehyde Dehydrogenase Family (ALDH1A3) Primary screen (AID 2061315).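 Further: plate controls were DMSO vehicle for no effect and reference inhibitor for full effect.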 As to conditions: ALDH inhibition qHTS; series mostly up to 56 µM.

This note sets out measurements from PubChem BioAssay (NCATS).

Results filed as inconclusive are left out. A number with no mark means an inactive call. Calls of active or inactive are those of the source. The call rests on the fitted dose curve; in most records, active means well fitted curve in the direction sought with a large enough effect; inconclusive means small, poorly fitted or top-dose-only effect, or another doubt; inactive means no such curve, though single readings can be large; an effect the other way counts as inactive or inconclusive. Square brackets hold non-standard residues; d marks the D form. Peptide text beside a SMILES is read from it. Ala(indol-2-yl) = N[C@@H](Cc1cc2ccccc2[nH]1)C(=O)O; Aib = CC(C)(N)C(=O)O

Chain of Cellular tumor antigen p53 (Homo sapiens) (P04637 whole entry, looked up): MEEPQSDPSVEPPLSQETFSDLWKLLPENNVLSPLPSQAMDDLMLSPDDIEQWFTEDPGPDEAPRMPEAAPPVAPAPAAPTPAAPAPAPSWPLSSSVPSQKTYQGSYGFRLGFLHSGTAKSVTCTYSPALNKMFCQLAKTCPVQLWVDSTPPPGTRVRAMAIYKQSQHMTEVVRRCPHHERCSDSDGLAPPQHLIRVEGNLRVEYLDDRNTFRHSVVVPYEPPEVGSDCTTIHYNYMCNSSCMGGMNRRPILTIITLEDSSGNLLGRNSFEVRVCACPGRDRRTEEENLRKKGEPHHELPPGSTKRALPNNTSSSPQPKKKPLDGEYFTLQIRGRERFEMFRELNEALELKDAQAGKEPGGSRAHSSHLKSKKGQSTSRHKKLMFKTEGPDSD

`CC1=CC2OC3[C@H](O)C[C@@](C)([C@]34CO4)[C@@]2(CO)[C@H](O)C1=O` (stereo partly drawn): the Potency in assay [1] was 23.9 µM (active). Also, the Potency result in assay [2] and in assay [3] was “inactive” in each case.
On to `CCC1CN2CCc3cc(OC)c(OC)cc3C2CC1CC1=NCCc2cc(O)c(OC)cc21` (stereo not drawn), for which the activation in assay [1] is 23.2%. Further, the Potency result in assay [2] and in assay [3] was “inactive” throughout.
In the case of `CC(C)(NC(=O)[C@@H](N)Cc1ccc(O)cc1)C(=O)N[C@@H](Cc1cc2ccccc2[nH]1)C(=O)N[C@@H](Cc1ccccc1)C(=O)O` (H-Y[Aib][Ala(indol-2-yl)]F-OH), the activation in assay [1] is 7%. Moreover, the activity change, negative = inhibition in assay [2] was -1.78% [at 11.2 µM]; in assay [3] it was -10.2% [at 11.2 µM].
Take `CCC(C)(OC(C)=O)C(=O)O[C@H]1[C@H](OC(C)=O)C[C@@H]2[C@@](C)([C@@H]3C[C@H]4C=CO[C@H]4O3)[C@H](C)C[C@H](OC(C)=O)[C@@]2(COC(C)=O)[C@@]12CO2` (stereo partly drawn): in assay [1], the activation was -3.82%. For the same compound, the Potency entry in assay [2] and in assay [3] was “inactive” throughout.
Take `OCc1nnc2n1-c1ccc(Cl)cc1C(c1ccccc1Cl)=NC2`: in assay [1], the activation is -3.67%. Moreover, the Potency result in assay [2] and in assay [3] was “inactive” in each case.
For `CC[C@@H]1/C=C/C=C/C[C@H](C)C(O)[C@](C)(O)C(=O)[C@H](C)C(O)[C@H](C)C(=O)[C@H](C)[C@@H](O)[C@H](C)/C=C/C(=O)O[C@H]2[C@@H](C)[C@@H](CC1)O[C@]1(O[C@H](C[C@H](C)O)[C@H](C)CC1=O)[C@@H]2C` (stereo partly drawn), in assay [1], the activation is -12.2%. Further, the Potency entry in assay [2] and in assay [3] was “inactive” each time.
`CC1CCCC(=O)CCC/C=C/c2cc(O)cc(O)c2C(=O)O1` (stereo not drawn): the activation in assay [1] was 7.14%. For the same compound, the Potency entry in assay [2] and in assay [3] was “inactive” throughout.
As for `CC1=CC(=O)[C@@H](O)[C@@]2(C)C1C[C@H]1OC(=O)[C@H](O)[C@@]3(O)[C@@H](C)[C@@H](O)[C@H](O)C2[C@@]13C` (stereo partly drawn), the Potency in assay [1] is 14.8 µM (active). For the same compound, the Potency result in assay [2] and in assay [3] was “inactive” throughout.
On to `CC[C@@]1(O)C(=O)OCc2c1cc1n(c2=O)Cc2cc3c(OC)cccc3nc2-1`, for which, in assay [1], the Potency was 6.59 µM (active). Besides, the Potency entry in assay [2] and in assay [3] was “inactive” each time.
As for `CC(=O)OC1CC(O)C(C)(C)C2CC(OC(C)=O)C3(C)C(CCC4(C)C(c5ccoc5)C(=O)C5OC543)C12C` (stereo not drawn), the activation in assay [1] is -13%. Moreover, the Potency result in assay [2] and in assay [3] was “inactive” in each case.
With `COC1CC(O[C@H]2CC[C@]3(C=O)C4CC[C@]5(C)[C@@H](C6=CC(=O)OC6)CC[C@]5(O)[C@@H]4CC[C@@H]3C2)OC(C)C1O[C@@H]1O[C@H](CO)[C@@H](O[C@@H]2O[C@H](CO)[C@@H](O)[C@H](O)[C@H]2O)[C@H](O)[C@H]1O` (stereo partly drawn), the Potency in assay [1] was 3.21 µM (active). In addition, the Potency entry in assay [2] and in assay [3] was “inactive” throughout.
As to `C=C1CC[C@H]2[C@@H](/C=C(\C)C(=O)[C@@]3(OC(C)=O)C[C@H](C)[C@H](OC(=O)c4ccccc4)[C@@H]3[C@H]1OC(C)=O)C2(C)C`, the activation in assay [1] was -11.5%. In addition, the Potency entry in assay [2] and in assay [3] was “inactive” in each case.
Take `Cc1sc2c(c1C)C(c1ccc(Cl)cc1)=NC(CC(=O)OC(C)(C)C)c1nnc(C)n1-2` (stereo not drawn): the activation in assay [1] is 7.64%. Besides, the Potency entry in assay [2] and in assay [3] was “inactive” each time.
`CO[C@@H]1[C@@H](O)[C@@H](O[C@H]2CC[C@]3(C=O)C4CC[C@]5(C)[C@@H](C6=CC(=O)OC6)CC[C@]5(O)[C@@H]4CC[C@H]3C2)O[C@@H](C)[C@H]1O[C@@H]1O[C@H](CO[C@@H]2O[C@H](CO)[C@@H](O)[C@H](O)[C@H]2O)[C@@H](O)[C@H](O)[C@H]1O` (stereo partly drawn): the activation in assay [1] is -9.92%. For the same compound, the Potency entry in assay [2] and in assay [3] was “inactive” throughout.
With `C[C@H](Nc1ncnc2nc[nH]c12)c1nc2ccc(F)cc2c(=O)n1-c1ccccc1`, in assay [1], the activation is 11.6%. Further, the Potency result in assay [2] and in assay [3] was “inactive” in each case.
With `C=C(C)[C@@]12O[C@@H]1[C@@]1(C)C(=CC2=O)CC[C@@H](OC(C)=O)[C@@H]1C`, the Potency in assay [1] is 30.1 µM (active). The Potency entry in assay [2] and in assay [3] was “inactive” throughout.
As for `CC12CCC3C(C1)c1c(cc(O)c(C(=O)c4ccccc4)c1OC3(C)C)O2` (stereo not drawn), in assay [1], the activation is -17.6%. For the same compound, the Potency result in assay [2] and in assay [3] was “inactive” throughout.
Turning to `CC1=C2C(=O)C3[C@@H](CC=C4C[C@@H](O)CC[C@@]43C)[C@@H]2CC[C@]12O[C@@H]1C[C@H](C)CN[C@H]1[C@H]2C` (stereo partly drawn), the activation in assay [1] was 4.58%. The Potency entry in assay [2] and in assay [3] was “inactive” each time.
As to `C[C@H]1CCC[C@H](O)CCC/C=C/c2cc(O)cc(O)c2C(=O)O1`, in assay [1], the activation was -13%. The Potency entry in assay [2] and in assay [3] was “inactive” throughout.
For the compound `CCCOC(=O)Cc1ccc(OCC(=O)N(CC)CC)c(OC)c1`, the activation in assay [1] is 4.33%. For the same compound, the Potency result in assay [2] and in assay [3] was “inactive” each time.
As to `C=CC(C)(C)C12C=C(O)C(=O)N3/C(=C\c4cnc[nH]4)C(=O)NC31N(OC)c1ccccc12` (stereo not drawn), the Potency in assay [1] is 4.65 µM (active). Besides, the Potency entry in assay [2] and in assay [3] was “inactive” throughout.
